Assay outcomes from PubChem BioAssay.
HTR2A ag: mouse Htr2a agonists via beta-arrestin recruitment, primary screen, cell-based, luminescence; 5-hydroxytryptamine receptor 2A (Mus musculus), P35363; CHO-K1 mHTR2A beta-arrestin complementation; percent of 30 µM serotonin response; activation, % at 7.6 µM; 360,000 compounds, 0.66% hits;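 active means activation above a run cutoff, the mean activation of all tested compounds plus 3 SD, cut at about 14% in these data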;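 further: 0% = plate median of compound wells and 100% = 30 µM serotonin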
Target sequence (P35363 whole entry, looked up): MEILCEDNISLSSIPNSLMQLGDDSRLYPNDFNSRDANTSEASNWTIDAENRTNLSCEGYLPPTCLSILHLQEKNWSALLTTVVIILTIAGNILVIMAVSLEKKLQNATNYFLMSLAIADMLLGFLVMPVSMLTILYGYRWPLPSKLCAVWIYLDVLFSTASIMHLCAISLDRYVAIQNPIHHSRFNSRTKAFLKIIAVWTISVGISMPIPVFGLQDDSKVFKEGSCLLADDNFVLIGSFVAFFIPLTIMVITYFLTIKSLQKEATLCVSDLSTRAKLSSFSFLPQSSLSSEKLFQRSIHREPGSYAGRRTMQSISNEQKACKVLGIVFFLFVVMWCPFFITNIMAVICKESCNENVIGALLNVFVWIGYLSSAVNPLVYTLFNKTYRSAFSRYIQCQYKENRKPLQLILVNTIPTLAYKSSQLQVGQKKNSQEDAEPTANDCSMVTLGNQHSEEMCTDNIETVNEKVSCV
CTSL1 counter: Fasciola hepatica cathepsin L1 inhibitors, primary screen, counter-screen for PFM18AAP inhibitor project, biochemical, QFRET, fluorogenic peptide substrate | recombinant F. hepatica cathepsin L1, Z-Leu-Arg-MCA fluorescence | inhibition, % at 5.96 µM | 300,000 compounds, 0.49% hits | AID 1906, 2009;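 active means inhibition above the mean of all tested compounds plus 3 SD, set per screening campaign, cut at about 17% in these data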;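 further: 0% = plate median of test compound wells and 100% = 1 µM Z-Phe-Ala-diazomethylketone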
HDAC3 inh: HDAC3 deacetylase inhibitors, primary screen, biochemical, fluorescence, cell-free homogeneous; Histone deacetylase 3 (Homo sapiens), O15379; recombinant HDAC3, fluorogenic peptide/trypsin coupled; inhibition, % at 8.3 µM; 320,000 compounds, 0.15% hits; in the data active means inhibition above about 26%, passing the limit was not always enough; inconclusive means no clear call, values can overlap the other calls
LANA-H2A inh: blockers of LANA interaction with H2A/H2B – biochemical, FP readout, HTS, primary screen; cell-free LANA-H2A/H2B peptide, fluorescence polarization; Protein LANA1 (Human herpesvirus 8 type P (isolate GK18)), Q9QR71; AID 2629, 2010; 320,000 compounds, 0.6% hits; inhibition, % (no concentration beside the values); in the data active means inhibition mostly above about 10%, no sharp cut-off; inactive means mostly below about 6.7%
MOR ag counter: OPRM1 agonists via beta-arrestin recruitment, confirmation, counter-screen for mouse HTR2A agonist project, cell-based, luminescence, single concentration; shares compounds with HTR2A ag; U2OS OPRM1 beta-arrestin PathHunter; DMSO 0%, DAMGO 9.3 µM 100%; activation, % at 9.3 µM; 2,300 compounds, 5.3% hits; AID 624380, 2012;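 active means mean activation above the mean of DMSO-only wells plus 3 SD, cut at about 0.5% in these data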
HTR2A ag conf: mouse HTR2A agonists, beta-arrestin recruitment, confirmation, cell-based, luminescence, CHO-K1 PathHunter, triplicate | activation, % at 7.6 µM | DMSO 0%, 30 µM serotonin 100% | 2,300 compounds, 19% hits | shares compounds with HTR2A ag;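 active means mean activation across triplicates above the hit threshold derived in the original primary screen, cut at about 15% in these data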
The depositor's hits bear a star. The list is not random: actives were taken first. Their share in the collection is about 1.7%.

Screening COc1ccc(C)c2sc(N(CCN(C)C)C(=O)/C=C/c3cccs3)nc12 returned HTR2A ag 24*, CTSL1 counter 0, HDAC3 inh 12, LANA-H2A inh -2, MOR ag counter 1.0* and HTR2A ag conf 12.
`COc1ccc(N2CCN(C(=O)CCS(=O)(=O)c3ccc4c(c3)CCN4C(=O)C3CC3)CC2)cc1` gave HTR2A ag 16*, CTSL1 counter 1, HDAC3 inh -2, LANA-H2A inh -8, MOR ag counter -1 and HTR2A ag conf -3.
Cn1c(N)c(N2CCCCC2)c(=O)n(CC(=O)Nc2cccc(C#N)c2)c1=O was read as HTR2A ag 20*, HDAC3 inh 2, LANA-H2A inh 2, MOR ag counter -1 and HTR2A ag conf -5.
COC(=O)c1cc2n3ccccc3c(C)c(-c3ccccc3)c-2c1C(=O)OC was read as HTR2A ag 18*, CTSL1 counter 4, HDAC3 inh 7, LANA-H2A inh 0, MOR ag counter 0 and HTR2A ag conf 1.
O=C(CN1CCN(Cc2ccccc2)CC1)N1CCCCCC1 was read as HTR2A ag -3, CTSL1 counter 5, HDAC3 inh -9 and LANA-H2A inh -1.
Screening CC(C)(C)NC(=O)NC(=O)CN1CCc2ccccc21 returned HTR2A ag -1, CTSL1 counter -3, HDAC3 inh 7 and LANA-H2A inh -5.
Cc1cn(C2CC(O)C(O)C(CO)O2)c(=O)[nH]c1=O (configuration not stated) was read as HTR2A ag -3.
Screening CC(C)(C)c1csc(Sc2ccc([N+](=O)[O-])cn2)n1 returned HTR2A ag 18*, CTSL1 counter -2, HDAC3 inh 11, LANA-H2A inh 0, MOR ag counter 0.7* and HTR2A ag conf 4.
For Nc1nc(N)nc(-c2cccc(Cl)c2Cl)n1 the results were HTR2A ag 0, CTSL1 counter -4, HDAC3 inh -7 and LANA-H2A inh -2.
Cc1ccc(CNC(=O)CCS(=O)(=O)c2ccc(C)cc2)cc1 was read as HTR2A ag 2, CTSL1 counter -4, HDAC3 inh 1 and LANA-H2A inh -3.
`CCc1nnc(N/N=C/c2cc(Br)c(O)cc2O)n1N` gave HTR2A ag 3, CTSL1 counter 0, HDAC3 inh 6 and LANA-H2A inh -10.
For O=C(COc1ccc(F)cc1Br)N1CCN(c2ncccn2)CC1 the results were HTR2A ag -2, CTSL1 counter -3, HDAC3 inh 3 and LANA-H2A inh 0.
`Cc1cccc2nc(COc3ccc4ccccc4c3Br)cn12` gave HTR2A ag 32*, CTSL1 counter 1, LANA-H2A inh 2, MOR ag counter 0 and HTR2A ag conf 11.
`O=C1C(Cl)=C(N2CCOCC2)C(=O)N1c1ccccc1Cl` gave HTR2A ag 7, CTSL1 counter 17, HDAC3 inh 1 and LANA-H2A inh 1.
For Cc1onc(-c2ccccc2)c1C(=O)Nc1ccc(NC(=O)c2c(-c3ccccc3)noc2C)cc1 the results were HTR2A ag 19*, CTSL1 counter -4, HDAC3 inh -13, LANA-H2A inh -2, MOR ag counter 0 and HTR2A ag conf -4.
For O=C(NCCO)C(=O)NCC1OCCCN1S(=O)(=O)c1cccs1 (configuration not stated) the results were HTR2A ag 4, CTSL1 counter 3, HDAC3 inh -6 and LANA-H2A inh -5.
For Fc1ccc(C2=CC(c3ccc(Br)o3)n3ncnc3N2)cc1 (configuration not stated) the results were HTR2A ag 2, CTSL1 counter 6, HDAC3 inh 3 and LANA-H2A inh 20.
COc1ccc(CN2CCN(C(=O)c3ccco3)CC2)cc1OCc1ccccc1 was read as HTR2A ag 19*, CTSL1 counter 4, HDAC3 inh 8, LANA-H2A inh 5, MOR ag counter -1 and HTR2A ag conf 74*.
Screening CNCCCN1c2ccccc2CCc2ccccc21 returned HTR2A ag 31*, CTSL1 counter 3, HDAC3 inh -3, LANA-H2A inh 9.8*, MOR ag counter -1 and HTR2A ag conf -7.
`COc1ccc(C)cc1NC(=O)CSc1nc(=O)n(CCCN2CCOCC2)c2c1CCCC2` gave HTR2A ag -7, CTSL1 counter 1, HDAC3 inh 6 and LANA-H2A inh 3.
CC(C)n1nccc1NC(=O)Nc1ccccc1 was read as HTR2A ag -9, CTSL1 counter 7, HDAC3 inh 7 and LANA-H2A inh 3.
COc1ccc2c(c1)C(O)C(CO)C(C(=O)O)C2 (configuration not stated) was read as HTR2A ag 16*, MOR ag counter -1 and HTR2A ag conf -3.
`Nc1ccc(S(=O)(=O)Nc2ccnn2-c2ccccc2)cc1` gave HTR2A ag 19*, CTSL1 counter 4, HDAC3 inh 0, LANA-H2A inh 0, MOR ag counter -1 and HTR2A ag conf -4.
`COc1cccc(/C=C/C(=O)OCC(=O)c2ccccc2)c1OC` gave HTR2A ag -5, HDAC3 inh -14 and LANA-H2A inh -2.
`COCC(C)n1c(C)cc(C(=O)COC(=O)c2cnc(Cl)c(Cl)c2)c1C` (configuration not stated) gave HTR2A ag 15*, HDAC3 inh 1, LANA-H2A inh 1, MOR ag counter 0 and HTR2A ag conf -2.
Screening Cc1cccc(NC(=O)CSc2cccc3cccnc23)c1 returned HTR2A ag 8, CTSL1 counter -5, HDAC3 inh 3 and LANA-H2A inh 5.
C[C@@H]1CN[C@H](CCO)/C1=C\c1ccccc1 was read as HTR2A ag 16*, MOR ag counter -1 and HTR2A ag conf 6.
Screening CCCCN(C=O)c1c(CC)nc2c(OCC(=O)N3CCOCC3)cccn12 returned HTR2A ag 16*, MOR ag counter 0 and HTR2A ag conf -3.
Screening CCN1CCN(C(CNS(=O)(=O)c2ccc(OC)c(C)c2)c2cccnc2)CC1 (configuration not stated) returned HTR2A ag 20*, CTSL1 counter -1, HDAC3 inh 1, LANA-H2A inh -4, MOR ag counter -1 and HTR2A ag conf -3.
